Bioassay records: PubChem, several laboratories
esBAF inh: Bmi1 luciferase reporter increase in mESCs, primary screen, esBAF inhibitor project, mouse ES cells, Bmi1 luciferase knock-in, single point. 24 h; 100% = twice the neutral-well signal. reporter increase, % at 12.5 µM. 350,000 compounds, 2% hits; in the data active = activation above about 40%; inconclusive = no clear call, values can overlap the other calls;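 also: 0% = median of the plate's neutral control wells and 100% = double that signal; a rise in the Bmi1 reporter signal indicates esBAF inhibition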
697 NFkB inh: inhibitors of PMA/ionomycin-induced NF-kB reporter, 697 cells, primary screen, B-cell NF-kB inhibitor project, cell-based, luminescence, uHTS; 330,000 compounds, 0.33% hits; 697 B-cell NF-kB luciferase reporter, 16 h; inhibition, % at 4 µM; in the data active = inhibition above about 35%
SMARCA2 act: SMARCA2 (BRM) function activators, primary screen, cell-based, luminescence, high throughput. MG213 cells, MMTV-luciferase reporter, dexamethasone, overnight. activation, % at 9.1 µM. 370,000 compounds, 1% hits. AID 652017, 2013; in the data active = activation above about 7.8%;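 also: 0% = vehicle wells and 100% = reference activator wells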
Gli-Sufu block: Gli-Sufu pathway antagonists, primary screen, luciferase luminescence, Sufu-KO-LIGHT cells, uHTS. 340,000 compounds, 0.74% hits. AID 588413, 2011. Sufu-KO-LIGHT fibroblasts, Gli luciferase reporter luminescence. inhibition, % at 5 µM;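 active = inhibition above about 55%, limit read from the data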;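 also: 0% = DMSO-treated cells and 100% = wells with medium but no cells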
Jurkat NFkB inh: inhibitors of induced NF-kB luciferase reporter, primary screen, TCR NF-kB activation inhibitor project, cell-based, luminescence, uHTS; inhibition, % at 4 µM; 330,000 compounds, 0.53% hits; Jurkat, PMA/ionomycin-induced NF-kB luciferase reporter; in the data active = inhibition above about 50%
SMARCA2 conf: SMARCA2 (BRM) function activators, confirmation, cell-based, luminescence, triplicate; shares compounds with SMARCA2 act; MG213 cells, MMTV-luciferase with dexamethasone, overnight; MG213 cells expressing E1A, Rb sequestered; DMSO wells 0%, reference activator 100%; activation, % at 9.1 µM; 3,500 compounds, 30% hits; AID 652260, 2013;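 active = activation above its plate's cutoff, the mean activation of tested wells plus 3 SD, cut at about 7.9% in these data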
GAL4-VP16 Luc: GAL4-VP16 luciferase reporter activation, counter-screen for SMARCA2 (BRM) activator project, cell-based, pG5luc, luminescence, high throughput | AID 686939, 2013 | shares compounds with SMARCA2 act | activation, % at 9.1 µM | 3,500 compounds, 41% hits | HEK293 GAL4-VP16 pG5luc reporter; scaled: DMSO wells 0%, SAHA wells 100%;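 active = activation above the solvent-only control well mean plus 3 SD, averaged across control plates, cut at about 5.2% in these data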
* = called active by the depositor; ? = inconclusive; / = no result shown. This is a sample that favours compounds with a hit; in the whole collection about 3.3% have one here.

SMILES	esBAF inh	697 NFkB inh	SMARCA2 act	Gli-Sufu block	Jurkat NFkB inh	SMARCA2 conf	GAL4-VP16 Luc
c1ccc(OCc2nnc3sc(C4COc5ccccc5O4)nn23)cc1 (configuration not stated)	1.5	-2.4	9.2*	0.3	0.8	-2.3	-0.2
Cc1nc(NC(=O)c2ccccc2)sc1C	6.0	-124.1	8.2*	-56.9	-128.1	6.8	7.8*
Brc1ccc(Cn2c(-c3cncs3)nc3ccccc32)cc1	32.7	-64.8	8.8*	-34.8	-35.0	6.8	1.8
O=C(NC1CCCCCC1)C1CCN(S(=O)(=O)N2CCC3(CC2)OCCO3)CC1	5.4	-6.1	9.9*	-4.7	2.5	-1.8	1.8
Cc1ccc2nc3c(cc(C(=O)NCC4CCCO4)c(=N)n3C3CCCC3)c(=O)n2c1 (configuration not stated)	4.2	0.4	8.8*	5.7	3.2	-0.9	0.6
COC(=O)c1ccc2nc(-c3cccc(Cl)c3)c(Cc3cccc(F)c3)n2c1	/	/	11.1*	/	/	-3.6	2.4
O=c1c2c(nc3cc(-c4ccc(Cl)cc4)[nH]n13)CCS2	/	-157.0	12.6*	-64.4	-66.9	8.6*	7.6*
N=c1c(C(=O)NC2CCCC2)cc2c(=O)n3ccccc3nc2n1CCCN1CCOCC1	-6.0	-5.6	-3.2	24.0	8.4	/	/
Cc1ccc(S(=O)(=O)N2CCOCC2)cc1C(=O)OCC(=O)NC1CCCCC1	4.5	-6.6	-1.3	-13.4	1.2	/	/
C=CCn1c(SCC(=O)NCc2ccco2)nnc1-c1ccc2ccccc2n1	-0.3	-25.3	8.3*	-12.5	0.8	-1.3	0.8
CO[C@H]1CC[C@@H]2CCN(C)C(=O)[C@@H](C)[C@H](OC)CN(C)C(=O)c3cccc(C#N)c3OC[C@@H]1O2	-1.2	/	/	/	/	/	/
Cc1cc(NS(=O)(=O)c2ccc(NC(=O)CSc3nnc(-c4ccc(Cl)cc4)n3Cc3ccco3)cc2)nc(C)n1	/	/	9.5*	/	/	-3.3	-0.6
COc1ccc2cc(-c3ccccc3)c(=O)oc2c1	3.3	-175.8	9.7*	-41.1	-140.1	3.2	9.2*
Cc1c(NC(=O)C2CC(c3c(F)cccc3Cl)=NO2)c(=O)n(-c2ccccc2)n1C (configuration not stated)	8.0	-17.9	8.4*	-4.9	0.0	0.2	-0.6
CC(C)NC(=O)N(C)C[C@@H]1Oc2cc(Br)ccc2S(=O)(=O)N([C@H](C)CO)C[C@H]1C	14.7	/	/	/	/	/	/
CCN(CC)CCn1c(=N)n(CC(O)COc2cccc(C)c2)c2ccccc21 (configuration not stated)	/	-14.1	8.3*	48.7	32.4	5.5	0.9
C[C@H]1CN([C@@H](C)CO)C(=O)Cc2cc(NC(=O)Nc3ccccc3)ccc2O[C@@H]1CN(C)C(=O)Nc1ccccc1	-11.4	/	/	/	/	/	/
Cn1c(=O)oc2cc(S(=O)(=O)Nc3ccccc3)ccc21	/	1.5	-4.1	-2.6	7.6	/	/
Cc1oc(C(C)(C)C)cc1C(=O)NCc1ccc2c(c1)OCO2	-3.0	-3.2	8.8*	-3.8	-6.9	3.0	-0.1
Cc1ccc(C(C#N)=Cc2ccc3c(c2)OCO3)cc1	/	/	13.5*	/	/	1.6	10.7*
N/C(=N\N=C\c1ccc([N+](=O)[O-])cc1)c1nonc1N	/	-152.0	14.5*	-74.7	-106.6	3.5	9.1*
C=CCn1c(SCC(=O)NCc2ccco2)nc2ccccc2c1=O	/	9.6	-2.3	2.8	6.5	/	/
CCOC(=O)c1cnc(-n2nc(C)cc2C)nc1NC1CCCC1	/	-45.6	-6.4	18.4	7.9	/	/
CC(=O)N1CCn2c3c(c4cc(C)ccc42)CCCC31 (configuration not stated)	-1.1	6.0	8.7*	-0.8	-1.2	-3.8	0.2
CNC[C@H]1Oc2c(NC(=O)Nc3ccccc3)cccc2C(=O)N([C@H](C)CO)C[C@@H]1C	-1.3	/	/	/	/	/	/
SMILES	esBAF inh	697 NFkB inh	SMARCA2 act	Gli-Sufu block	Jurkat NFkB inh	SMARCA2 conf	GAL4-VP16 Luc
O=C(/C=C/N1CCOCC1)c1ccc(-c2ccccc2)cc1	31.4	-17.4	/	-48.8	-23.7	/	/
COC(=O)/C=C1\C(=O)N(c2nc3ccccc3s2)C(=S)N1c1ccc(F)cc1	37.8	-42.5	8.6*	18.5	-58.7	3.4	2.8
C[C@H]1COC(=O)[C@H](NC(=O)OCC2c3ccccc3-c3ccccc32)C/C=C\C[C@H](CC(=O)N(CCO)Cc2ccccc2)C(=O)N1	-25.4	-2.7	-2.6	38.5	-6.9	/	/
COc1ccccc1CNC(=O)Cc1ccccc1	?	-23.6	9.5*	-9.5	-15.6	2.5	4.8
CO[C@H]1CC[C@@H]2CCN(C)C(=O)[C@@H](C)[C@H](OC)CN(C)C(=O)c3cc(C#N)ccc3OC[C@H]1O2	-3.7	/	/	/	/	/	/
Cn1c2ccccc2c(=O)c2ccc(NCCc3cccs3)cc21	?	-181.0	9.0*	-73.3	3.2	9.4*	13.9*
CCn1c(SCC(=O)Nc2nc(-c3ccccc3)cs2)nc2c1c(=O)n(C)c(=O)n2C	/	-21.3	0.3	-2.1	-0.3	/	/
COc1ccc(-c2nnc(SCC(=O)Nc3ccc(S(=O)(=O)Nc4cc(C)nc(C)n4)cc3)n2-c2ccc(OC)cc2)cc1	/	/	10.3*	/	/	-0.4	-0.2
C[C@@H]1CN([C@@H](C)CO)C(=O)c2cccc(NC(=O)c3nc4ccccc4s3)c2O[C@H]1CN(C)S(C)(=O)=O	1.0	/	/	/	/	/	/
O=C([C@H]1[C@H](CO)[C@H]2Cn3c(cccc3=O)[C@@H]1N2CC1CCCC1)N1CCCCC1	0.0	/	/	/	/	/	/
O=C(N/N=C/c1ccccc1C(F)(F)F)c1ccc(O)cc1	/	-26.3	8.3*	-63.1	-32.9	2.3	9.4*
COc1cc(OCc2ccccc2)c2c(CCC(=O)O)cc(=O)oc2c1	/	/	8.5*	0.5	/	-2.5	0.6
Cc1noc(C)c1S(=O)(=O)N(C)C[C@H]1Oc2ccc(NC(=O)Nc3ccc4c(c3)OCO4)cc2CC(=O)N([C@H](C)CO)C[C@H]1C	-2.4	/	/	/	/	/	/
COC(=O)c1oc2ccc(OC)cc2c1N	32.5	15.2	-2.2	-20.8	-6.5	/	/
COc1cc(C(=O)c2cocc2C(=O)c2ccc3c(c2)OCO3)cc(OC)c1OC	-17.2	/	9.0*	17.0	/	0.4	6.3*
C/C(=N\NC(=O)c1ccc(O)cc1O)c1cccnc1	/	17.3	10.5*	2.2	-3.9	3.1	3.2
